# The sample as a whole holds a higher share of the strongest signals than the screen did.
# B1: Langerin CRD (Homo sapiens), Q9UJ71 (protein)
# chain: QVVSQGWKYFKGNFYYFSLIPKTWYSAEQFCVSRNSHLTSVTSESEQEFLYKTAGGLIYWIGLTKAGMEGDWSWVDDTPFNKVQSVRFWIPGEPNNAGNNEHCGNIKAPSLQAWNDAPCDKTFLFICKRPYVPSEPSAWSHPQFEK
# Assays:
# Assay in all cases: glycan array binding signal (z-score within array); higher = stronger binding
# Conditions in all cases: glycan notation: IUPAC condensed, linker removed
# Fuc(a1-2)Gal = target: Fuc(a1-2)Gal
# Outline: (§1)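 Glycan array data were curated from 3228 arrays in the Consortium for Functional Glycomics database and kept only where the protein sequence was available. Glycan names were converted to IUPAC-condensed notation, and columns mapping to the same glycan were averaged. The binding signal is a within-array Z-score, averaged across arrays of the same protein sequence at different concentrations or buffers and across linkers. Negative Z-scores can be read as non-binding.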
# Fuc(a1-2)Gal(b1-3)GlcNAc = target: Fuc(a1-2)Gal(b1-3)GlcNAc
# Outline: as §1
# Fuc(a1-2)[Gal(a1-3)]Gal = target: Fuc(a1-2)[Gal(a1-3)]Gal
# Outline: as §1
# Gal(a1-3)Gal(b1-3)GlcNAc = target: Gal(a1-3)Gal(b1-3)GlcNAc
# Outline: as §1
# Gal(a1-3)Gal(b1-4)Glc = target: Gal(a1-3)Gal(b1-4)Glc
# Outline: as §1
# Gal(a1-6)Glc = target: Gal(a1-6)Glc
# Outline: as §1
# Gal(b1-3)Gal(b1-4)GlcNAc = target: Gal(b1-3)Gal(b1-4)GlcNAc
# Outline: as §1
# [1] = target: Gal(b1-3)GlcNAc(b1-3)Gal(b1-4)Glc
# Outline: as §1
# [2] = target: Gal(b1-3)[Fuc(a1-4)]GlcNAc
# Outline: as §1
# [3] = target: Gal(b1-4)GlcNAc(b1-3)[GlcNAc(b1-6)]Gal(b1-4)GlcNAc
# Outline: as §1
# [4] = target: Gal(b1-4)GlcNAc(b1-6)[Gal(b1-3)]GalNAc
# Outline: as §1
# Gal3S(b1-4)Glc = target: Gal3S(b1-4)Glc
# Outline: as §1
# Gal6S(b1-4)Glc6S = target: Gal6S(b1-4)Glc6S
# Outline: as §1
# Gal6S(b1-4)GlcNAc6S = target: Gal6S(b1-4)GlcNAc6S
# Outline: as §1
# [5] = target: GalNAc(b1-3)Gal(a1-4)Gal(b1-4)GlcNAc
# Outline: as §1
# [6] = target: GlcNAc(b1-2)Gal(b1-3)GalNAc
# Outline: as §1
# [7] = target: GlcNAc(b1-4)Gal(b1-4)GlcNAc
# Outline: as §1
# [8] = target: Man(a1-2)Man(a1-2)Man(a1-3)Man
# Outline: as §1
# [9] = target: Man(a1-2)Man(a1-3)[Man(a1-2)Man(a1-6)]Man(a1-6)[Man(a1-2)Man(a1-2)Man(a1-3)]Man(b1-4)GlcNAc(b1-4)GlcNAc
# Outline: as §1
# [10] = target: Neu5Ac(a2-3)Gal(b1-3)GalNAc
# Outline: as §1
# [11] = target: Neu5Ac(a2-3)Gal(b1-4)GlcNAc(b1-2)Man(a1-3)[Neu5Ac(a2-6)Gal(b1-4)GlcNAc(b1-2)Man(a1-6)]Man(b1-4)GlcNAc(b1-4)GlcNAc
# Outline: as §1
# [12] = target: Neu5Ac(a2-3)Gal(b1-4)GlcNAc(b1-6)[Gal(b1-3)]GalNAc
# Outline: as §1
# Neu5Ac(a2-8)Neu5Ac = target: Neu5Ac(a2-8)Neu5Ac
# Outline: as §1
# [13] = target: Neu5Ac9Ac(a2-6)Gal(b1-4)GlcNAc
# Outline: as §1
# [14] = target: Neu5Gc(b2-6)Gal(b1-4)GlcNAc
# Outline: as §1
binder,measurement,setting,value
B1,glycan array binding signal (z-score),Fuc(a1-2)Gal,0.647
same,glycan array binding signal (z-score),Fuc(a1-2)Gal(b1-3)GlcNAc,0
same,glycan array binding signal (z-score),Fuc(a1-2)[Gal(a1-3)]Gal,4.04
same,glycan array binding signal (z-score),Gal(a1-3)Gal(b1-3)GlcNAc,-0.623
same,glycan array binding signal (z-score),Gal(a1-3)Gal(b1-4)Glc,-0.487
same,glycan array binding signal (z-score),Gal(a1-6)Glc,-0.427
same,glycan array binding signal (z-score),Gal(b1-3)Gal(b1-4)GlcNAc,-0.488
same,glycan array binding signal (z-score),[1],-0.48
same,glycan array binding signal (z-score),[2],-0.279
same,glycan array binding signal (z-score),[3],0.314
same,glycan array binding signal (z-score),[4],-0.489
same,glycan array binding signal (z-score),Gal3S(b1-4)Glc,-0.325
same,glycan array binding signal (z-score),Gal6S(b1-4)Glc6S,4.01
same,glycan array binding signal (z-score),Gal6S(b1-4)GlcNAc6S,6.72
same,glycan array binding signal (z-score),[5],-0.356
same,glycan array binding signal (z-score),[6],4.61
same,glycan array binding signal (z-score),[7],1.57
same,glycan array binding signal (z-score),[8],4.1
same,glycan array binding signal (z-score),[9],-0.352
same,glycan array binding signal (z-score),[10],-0.547
same,glycan array binding signal (z-score),[11],-0.647
same,glycan array binding signal (z-score),[12],-0.693
same,glycan array binding signal (z-score),Neu5Ac(a2-8)Neu5Ac,-0.544
same,glycan array binding signal (z-score),[13],-0.422
same,glycan array binding signal (z-score),[14],-0.263
